Measurements: PubChem BioAssay AID488794 (Sanford-Burnham Center for Chemical Genomics, 2010)
Among all 1,000 compounds or so, about 550 (55%) were called active. So high a share suggests a set chosen from earlier hits. Only a sample is shown. Values without a mark were called inactive. No stated cut-off is given here; in the data, active means inhibition above about 50%; inactive means the rest.

Experiment: yeast-expressed human NALP3 blockade, retest – luminescence, single concentration, confirmation (AID 488794)
Conditions: yeast expressing human NALP3, luminescence read-out; at 10 µM; hits give high values

SMILES | inhibition
N#Cc1nc(Cc2ccccc2)oc1NCCc1ccccc1 | 36.6%
COc1cc(N2C(=O)CSC2=S)cc(OC)c1OC | 35.6%
Cc1ccc(CSc2nsc(C)c2C#N)cc1 | 48.2%
CC(C)Sc1ncnc2c1cnn2-c1ccccc1 | 46.2%
Cn1c(=O)c(C(=O)Nc2ncccn2)c(O)c2ccccc21 | 60.2% (active)
O=C(Nc1ccccc1Cl)/C(Cl)=C(\Cl)S(=O)c1ccccc1 (stereo not given) | 74.7% (active)
O=C(NCc1ccc2c(c1)OCO2)c1c(O)nc2sccn2c1=O | 38.4%
O=C(CSc1ncnc2c1oc1ccccc12)NC1CCCC1 | 25.1%
Cc1ccc(OCc2nc(C#N)c(N3CCCC3)o2)cc1 | 53.5% (active)
CC(C)n1c(COc2ccccc2)nc2ccccc21 | 47.7%
O=C(COc1ccccc1F)Nc1nc(-c2ccccn2)cs1 | 37.1%
Cc1ccnc(Nc2nc3ccccc3s2)n1 | 27.6%
O=[N+]([O-])/C=C/c1ccc2c(ccn2Cc2ccccc2)c1 | 96.3% (active)
Cc1ccc(O)c(NC(=O)c2cc(-c3ccco3)on2)c1 | 63.7% (active)
O=C(Oc1c(-c2ccco2)oc2ccccc2c1=O)c1cccnc1 | 68.5% (active)
Cc1cc(C)nc(NC(=O)Nc2ccccc2C(F)(F)F)n1 | 34.8%
CCc1cc(C(=O)Nc2nnc(C3CC3)s2)sc1C | 40.9%
Cc1cc(C(=O)COc2ccc(Br)cc2F)c(C)n1C1CC1 | 49.4%
CCc1noc(C)c1C(=O)Nc1nc2ccc(OC)cc2s1 | 55.5% (active)
Cc1cccc(NC(=S)NC(=O)c2ccc(Br)o2)c1 | 65.7% (active)
Cc1ccc(-c2nn(C(C)(C)C)c3ncnc(N)c23)cc1 | 63.2% (active)
CC1(C)CCSC(/C=C/c2ccccc2)=N1 | 79.8% (active)
CCCNc1ncnc2sc(C)c(C)c12 | 36.4%
CC(=NCc1ccc2c(c1)OCO2)C1=C(O)c2ccccc2C1=O | 63.9% (active)
Oc1ccc(Br)cc1/C=N/Nc1ccccn1 | 43.2%
Cc1ccc2cccc(S(=O)(=O)N3CCN(c4ccccc4F)CC3)c2n1 | 47.8%
CN(C)c1ccnc2sc(C(=O)c3ccccc3)c(N)c12 | 53.6% (active)
CN=C1C=C/C(=N/N=c2\ccn(O)cc2C)C=C1C | 57.2% (active)
Cn1c(=NC(=O)c2ccco2)sc2cccc(F)c21 | 34.1%
Cc1ccc(OCc2nc3ccccc3n2C)cc1 | 57.2% (active)
